Source: PubChem BioAssay (NCATS)
Records with an inconclusive call do not appear. The source made the active and inactive calls. Unless noted, calls follow the shape of the full dose curve.

Tests used:
[1] = Validation screen for inhibitors of Lassa infection (AID 463096)
[2] = qHTS for Inhibitors of the Functional Ribonucleoprotein Complex (vRNP) of Lassa (LASV) Arenavirus: LASV Primary Screen - GLuc reporter signal (AID 1347082; calls by dose curve; tested in HEK293 reporter line; also: series mostly up to about 57 µM; nearly all actives have a fitted effect of over 60% in size)
[3] = qHTS for Inhibitors of the Functional Ribonucleoprotein Complex (vRNP) of Lassa (LASV) Arenavirus: Viability assay - alamar blue signal for LASV Primary Screen (AID 1347083; calls by dose curve; tested in HEK293 reporter line; also: series mostly up to about 57 µM; nearly all actives have a fitted effect of over 80% in size)
[4] = qHTS for Inhibitors of the Functional Ribonucleoprotein Complex (vRNP) of Lymphocytic Choriomeningitis Arenaviruses (LCMV): Viability assay - alamar blue signal for LCMV Primary Screen (AID 1347085; calls by dose curve; tested in HEK293 reporter line; also: series mostly up to about 57 µM; nearly all actives have a fitted effect of over 80% in size)
[5] = target: Nucleoprotein (Lymphocytic choriomeningitis virus (strain Armstrong)) (UniProt P09992); test: qHTS for Inhibitors of the Functional Ribonucleoprotein Complex (vRNP) of Lymphocytic Choriomeningitis Arenaviruses (LCMV): LCMV Primary Screen - GLuc reporter signal (AID 1347086); also: series mostly up to about 57 µM; nearly all actives have a fitted effect of over 70% in size
Nucleoprotein (Lymphocytic choriomeningitis virus (strain Armstrong)), sequence (P09992 whole entry, looked up): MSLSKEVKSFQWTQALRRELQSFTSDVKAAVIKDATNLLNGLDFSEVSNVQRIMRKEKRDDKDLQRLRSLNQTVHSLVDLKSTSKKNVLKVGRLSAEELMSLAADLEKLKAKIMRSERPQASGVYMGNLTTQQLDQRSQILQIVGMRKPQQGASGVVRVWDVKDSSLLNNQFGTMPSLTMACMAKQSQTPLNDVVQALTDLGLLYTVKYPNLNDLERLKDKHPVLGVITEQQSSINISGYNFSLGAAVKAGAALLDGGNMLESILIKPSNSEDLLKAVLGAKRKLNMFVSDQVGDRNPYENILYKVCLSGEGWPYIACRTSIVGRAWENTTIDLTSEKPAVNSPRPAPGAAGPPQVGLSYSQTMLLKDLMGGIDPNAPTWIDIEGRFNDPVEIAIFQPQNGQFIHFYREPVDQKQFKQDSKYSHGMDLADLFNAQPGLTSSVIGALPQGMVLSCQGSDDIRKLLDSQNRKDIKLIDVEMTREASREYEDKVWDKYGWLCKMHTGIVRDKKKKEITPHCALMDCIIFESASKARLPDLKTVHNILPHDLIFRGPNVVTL

Measured: Potency

O=C(O)[C@H]1NCCC[C@H]1C(=O)O
inactive: all assays above
